ELG1 genotox = genotoxicity induction in ELG1-luciferase HEK293T cells | HEK293T ELG1-luciferase reporter, luminescence, 16 h | Potency, µM (titrated, usually from 46 µM), inactives show top-dose activity change, positive = activation, hits mostly activators | 330,000 compounds, 1.3% hits; further: % of control where 0% means no effect; nearly all actives have a fitted effect of over 60% in size
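Quantitative HTS format in 1536-well plates. HEK293T ELG1-luciferase reporter cells receive test compound and are incubated 16 hr at 37 °C, 5% CO2; ONE-Glo added, 30 min room temperature, then luminescence read.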
SMN2 splice enh = SMN2 splice variant enhancement; 210,000 compounds, 2.8% hits; Potency, µM (doses to about 46.1 µM), for inactives: top-dose activity change, positive = activation, actives largely listed as activators; AID 1458; HEK293 SMN2-luciferase splicing reporter, luminescence, 30-36 h; further: % of control where 0% means no effect; nearly all actives have a fitted effect of over 55% in size
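HEK293 cells carry an SMN2 minigene-luciferase reporter in which exon 7 inclusion puts luciferase in frame. Cells were seeded at 2000 cells/well, attached for 10-12 hours, then exposed to compounds for 30-36 hours at 37C before ONE-Glo luminescence.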
FLuc modulator = counter-screen for miR-21 project: firefly luciferase inhibitors or activators. purified FLuc, Km substrates, luminescence inhibition. Potency, µM (highest dose often 57.5 µM), inactives show top-dose activity change, negative = inhibition, actives largely listed as inhibitors. 360,000 compounds, 6.9% hits. P08659;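 further: plate controls were vehicle for no effect and reference inhibitor for full effect; nearly all actives have a fitted effect of over 55% in size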
Target sequence (P08659 whole entry, looked up): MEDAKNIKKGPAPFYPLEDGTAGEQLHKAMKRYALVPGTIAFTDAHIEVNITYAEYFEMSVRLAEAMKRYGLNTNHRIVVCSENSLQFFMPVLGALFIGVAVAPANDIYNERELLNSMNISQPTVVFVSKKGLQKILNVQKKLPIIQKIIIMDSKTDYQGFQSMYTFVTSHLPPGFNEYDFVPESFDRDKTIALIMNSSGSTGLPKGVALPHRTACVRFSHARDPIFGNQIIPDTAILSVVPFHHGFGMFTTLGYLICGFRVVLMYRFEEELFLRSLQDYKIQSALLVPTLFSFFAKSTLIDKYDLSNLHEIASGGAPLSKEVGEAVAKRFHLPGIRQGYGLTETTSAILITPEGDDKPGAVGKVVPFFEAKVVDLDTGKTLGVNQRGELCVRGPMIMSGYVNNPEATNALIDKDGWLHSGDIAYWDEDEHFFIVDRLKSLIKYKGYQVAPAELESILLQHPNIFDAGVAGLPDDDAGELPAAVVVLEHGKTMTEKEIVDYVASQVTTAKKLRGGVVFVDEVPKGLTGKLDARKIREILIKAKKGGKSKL
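Biochemical qHTS of compounds, final roughly 60 µM downward over six points, against 10 nM purified firefly luciferase using Km concentrations of substrates (10 uM D-luciferin, 10 uM ATP) in Tris acetate pH 7.5 buffer; luminescence output.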
NPC1 promoter act = activators of NPC1 promoter. Potency, µM (doses to about 9.22 µM), for the others: top-dose activation, hits mostly activators. 320,000 compounds, 2.4% hits. Huh7 NPC1 promoter luciferase reporter, 24 h; further: % of control where 0% means no effect; nearly all actives have a fitted effect of over 60% in size
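NPC1 promoter–luciferase Huh7 cells; 24 h compound; luminescence.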
Rab9 promoter act = Rab9 promoter activation; Potency, µM (highest dose often 9.22 µM), for the others: at the top dose activation, negative = inhibition, usual class: activators; AID 485297; 320,000 compounds, 2.8% hits; Huh7 Rab9 promoter-luciferase reporter, luminescence, 24 h; further: % of control where 0% means no effect; nearly all actives have a fitted effect of over 60% in size
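Huh7 cells stably carrying a Rab9 promoter-luciferase reporter, 1500 cells per well in OP-MEM I with 10% FBS, treated with compound 24 hours at 37C. Luciferase activity read by luminescence after 10 minutes with Amplite reagent.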
* marks the source's active call; other numbers are inactive results; ? = inconclusive; . = no result shown; [ ] = another dose, or the depositor's remark. A selection: hits, their analogues and other compounds. The true share with any hit is near 7.4%. The call rests on the fitted dose curve; in most records, active means well fitted curve in the direction sought with a large enough effect; inconclusive means small, poorly fitted or top-dose-only effect, or another doubt; inactive means no such curve, though single readings can be large; an effect the other way counts as inactive or inconclusive. Potency means the concentration at half of the fitted maximal effect.

SMILES	ELG1 genotox	SMN2 splice enh	FLuc modulator	NPC1 promoter act	Rab9 promoter act
CCC(C)NC(=O)c1cc(-c2ccc3c(c2)OCO3)on1 (stereo not drawn)	?	.	3.38µM*	0.891µM*	0.447µM*
CCOC(=O)Cc1csc(NC(=S)NC(=O)c2ccc([N+](=O)[O-])cc2)n1	-2.1%	-11.1%	?	0.0%	-2.3%
CCCCCn1nc(C)c(/C=N\NC(=O)c2cc(C)oc2C)c1C	2.2%	5.2%	19µM*	12.5%	12.3%
COC(=O)c1cc(-c2ccc(OC)cc2)n[nH]1	?	?	26.9µM*	?	?
COc1ccc2c(c1)c1c(c(=O)n(Cc3ccccc3)c(=O)n1Cc1cccc(Cl)c1)n2C	.	.	-1.7%	.	.
N#C/C(=C/c1ccc(N2CCCCC2)o1)c1cccc(F)c1	3.66µM*	22.1%	2.13µM*	-2.4%	6.3%
CCOc1ccc(N/C=C/C(=O)c2ccc(OC)c(OC)c2)cc1	18.3µM*	.	3.01µM*	3.16µM*	4.47µM*
COc1cc([N+](=O)[O-])ccc1NC(=O)Nc1ccc2c(c1)OCCO2	3.1%	8.1%	6.75µM*	5.5%	?
Cc1ccc(C)c(C(=O)N2CCC(c3nc4c(nnn4Cc4ccccc4)c(=O)[nH]3)CC2)c1	.	?	2.2%	.	.
CCN(CC)c1ccc(NC(=O)c2sc3ccccc3c2Cl)cc1	.	-7.5%	?	.	.
CC(C)COc1ccc(-c2nnc(-c3ccco3)o2)cc1	?	3.98µM*	1.07µM*	0.447µM*	0.316µM*
COc1ccc(NC(=O)c2oc3ccccc3c2NC(=O)Cc2ccc(F)cc2)c(OC)c1	.	-5.7%	-1.1%	.	.
COc1cccc(N=c2oc3ccc(OC)cc3cc2-c2nc3ccccc3[nH]2)c1	.	?	19µM*	.	.
C=C(C)CSc1nc2sc3c(c2c(=O)n1Cc1ccccc1)CC(C)(CC)OC3 (stereo not drawn)	.	-20.7%	-6.7%	.	.
O=C(NCc1noc2ccccc12)N1CCN(c2ccccc2)CC1	.	.	-1.5%	.	.
COc1ccccc1NC(=O)COC(=O)C1C2CC3OC(=O)C1C3C2 (stereo not drawn)	-2.8%	.	15.1µM*	0.2%	5.4%
Cc1cccc(Nc2nc(-c3ccc(F)c(C)c3)cs2)n1	11.2%	.	6.01µM*	3.16µM*	3.98µM*
CCc1cccc(NC(=O)c2oc3ccc4c(c3c2C)C(=O)CC(C)(C)O4)c1	.	.	0.849µM*	.	.
COc1ccc(S(N)(=O)=O)cc1C(=O)OCCCOc1ccc(F)cc1	-5.2%	.	-1.1%	-4.3%	-8.6%
CCOc1ccc(N2CC(NC(=O)Cc3ccccc3)CC2=O)cc1 (stereo not drawn)	.	.	-0.4%	.	.
Cc1cn([C@H]2C[C@@H](N=[N+]=[N-])[C@@H](CO)O2)c(=O)[nH]c1=O	.	-10.7%	.	.	.
COc1ccc2c(c1)CCc1c(C(=O)N3CC4(C)CC3CC(C)(C)C4)noc1-2 (stereo not drawn)	-6.8%	-16.8%	-1.9%	-2.0%	-7.0%
COc1cccc(-c2cc(C(=O)NN3CCOCC3)c3ccccc3n2)c1	-3.0%	8.8%	-13.3%	0.4%	3.1%
Cc1ccc(OCc2nc3ccccc3n2CCOc2ccc(Cl)cc2)cc1	.	-13.1%	-20.3%	.	.
COc1ccc(-c2nc3ccccn3c2C=O)cc1	?	?	10.7µM*	3.98µM*	3.16µM*
SMILES	ELG1 genotox	SMN2 splice enh	FLuc modulator	NPC1 promoter act	Rab9 promoter act
O=C(c1cccc([N+](=O)[O-])c1)N1CCOCC1	1.2%	-11.9%[1.84 µM]	1.8%	-1.7%	3.2%
Cc1cccc(-n2cc(CNCCc3nc(C)cc(C)n3)c(-c3cccc(F)c3)n2)c1	-6.1%	.	15.1µM*	-7.4%	-5.4%
N/C(=N\OC(=O)C1CCCCC1)c1ccc(Br)cc1	?	.	9.53µM*	19.0%	?
CSc1ncccc1C(=O)Nc1cc(C)ccn1	4.6%	.	1.7%	5.1%	4.6%
Cc1cc(=O)n2[nH]c(-c3cccnc3)nc2n1	1.0%	-24.3%	16.9µM*	-3.9%	1.2%
Cn1nnnc1SCc1cccc(CSc2nnnn2C)n1	?	13.6%	7.0%	0.6%	5.4%
Cc1cc(C(=O)COC(=O)CC2Sc3ccccc3NC2=O)c(C)n1-c1ccc(Br)cc1 (stereo not drawn)	1.4%	-55.9%	-5.4%	1.6%	-4.9%
O=C(Nc1ccc(F)cc1F)NC1CC1	-1.6%	-0.8%	-0.1%	0.2%	1.6%
CC1=CN2C(=N)/C(=C/c3cn(CCCOc4ccccc4C)c4ccccc34)C(=O)N=C2S1	?	-48.4%	-7.8%	?	?
CCN(CCO)c1ccc(N=Nc2cc(C)[nH]n2)cc1	?	.	0.269µM*	?	?
S=C(NCCc1ccccc1)NCc1cccs1	?	10µM*	?	?	?
CCCCCC(=O)/C=C/[C@H]1[C@H](O)CC(=O)[C@@H]1C/C=C\CCCC(=O)O	.	11.1%	.	.	.
CS(=O)(=O)Nc1ccccc1C(=O)Nc1ccc2c(c1)OCCO2	?	18.2%	12µM*	-0.2%	2.4%
COc1cc(NC(=O)/C=C/c2ccccc2[N+](=O)[O-])cc(OC)c1	0.0%	?	21.3µM*	17.1%	25.3%
O=C(OCC(=O)N1CCN(C(=O)c2ccco2)CC1)c1cn(-c2ccccc2)nc1-c1ccccc1	-4.1%	-10.7%	16.9µM*	1.5%	-3.5%
O=C(Nc1ccc(Cl)cc1)C(NS(=O)(=O)c1cccs1)c1ccccc1 (stereo not drawn)	.	17.0%	?	.	.
COC(=O)c1cc2c(s1)-c1ccc(OC)cc1CC2	?	.	9.53µM*	14.9%	?
Cc1ccc(C(=O)NC2CCN(Cc3ccccc3)CC2)cc1S(=O)(=O)N1CCOCC1	18.3µM*	.	-1.7%	-5.0%	-14.2%
CCOC(=O)NC(=S)Nc1ccc(OC)cc1	14.7%	14.1%	-15.1%	11.8%	19.7%
O=C(NCc1ccc(Cl)cc1Cl)c1cccc(N2CCCS2(=O)=O)c1	.	-24.5%	-15.7%	.	.
O=C(c1cnccn1)N1CCC[C@@]2(CCN(Cc3cc(C(F)(F)F)cc(C(F)(F)F)c3)C2)C1	.	0.8%	.	.	.
COc1ccc(C(=O)c2sc3nc(-c4ccccc4)ccc3c2N)cc1	-0.4%	-1.5%	-17.7%	-3.3%	-10.2%
CC(=O)Nc1cccc(NC(=O)C(=O)Nc2ccc3c(c2)N(C(=O)C2CC2)CCC3)c1	-0.4%	.	9.53µM*	27.8%	?
CN(C)S(=O)(=O)c1ccc(-c2ccccc2)cc1	-2.4%	-10.3%	-15.0%	2.7%	7.6%
Cc1ccc(S(=O)(=O)c2cn(CC(=O)Nc3ccc4c(c3)OCO4)c3ccc(C)cc3c2=O)cc1	.	12.1%	-6.2%	.	.
CCc1c(C)nc2nncn2c1Nc1ccc(Cl)cc1	.	-25.0%	0.1%	.	.
COc1ccc(-c2nc3ccc(NS(C)(=O)=O)cc3o2)cc1	.	.	2.69µM*	.	.
CC(NC(=O)c1cc(COc2c(F)cccc2F)on1)c1cnn(-c2ccccc2)c1 (stereo not drawn)	18.2%	.	16.9µM*	23.4%	?
Cc1cc(C)n(-c2cc(C(C)(C)C)nc3c(-c4ccc(Cl)cc4)cnn23)n1	3.2%	-7.2%	?	-3.4%	6.2%
Cc1cc2c(=O)oc(-c3ccc(Br)cc3)nc2s1	?	.	1.9µM*	26.9%	21.5%

Screens: PubChem, National Center for Advancing Translational Sciences (NCATS)
